# Screens deposited in PubChem BioAssay by several laboratories.
# PfHsp40 yeast = restores yeast growth despite PfHsp40 toxicity; S. cerevisiae expressing PfHsp40, growth rescue, ATP luminescence; growth rescue, % at 12.5 µM; 340,000 compounds, 0.68% hits; AID 504582; in the data active = growth rescue above about 28%, passing the limit was not always enough;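 note: yeast W303a lacking pdr1 and pdr3 grown in galactose medium; growth measured after three days at 30 °C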
# PrPC surface inh = reduces human prion protein on the cell surface; inhibition, % at 13.8 µM; cell surface PrPC, TR-FRET read-out; 370,000 compounds, 0.43% hits; P04156; in the data active = inhibition above about 24%; note: 0% = median of the test wells and 100% = reference compound wells
# PrP UTR inh = suppresses PrP 5' UTR mRNA reporter expression | cell-based PrP 5' UTR mRNA reporter, plate reader | inhibition, % (concentration not given with the values) | 340,000 compounds, 0.35% hits; in the data active = inhibition above about 52%; note: 0 = median of the neutral control wells
# 3CLpro inhibitor = SARS-CoV 3CLpro protease inhibition; recombinant SARS-CoV 3CLpro, quenched FRET peptide cleavage; AID 1706; 290,000 compounds, 0.14% hits; P0C6X7; inhibition, % at 6 µM; in the data active = inhibition above about 12%
# BH1578 lux ind = induces V. cholerae light production without autoinducers; AID 588436; activation, % at 18.7 µM; V. cholerae BH1578 lux reporter, luminescence, 6 h; 350,000 compounds, 0.16% hits; in the data active = activation mostly above about 9.7%, no sharp cut-off
# PriA SSB inh = inhibitors of Klebsiella pneumoniae PriA binding to SSB C-terminal tail. 430,000 compounds, 0.6% hits. AlphaScreen SSBct-PriA binding, biotinylated peptide. inhibition, % at 33 µM; in the data active = inhibition mostly above about 37%, no sharp cut-off; inactive = mostly below about 20%;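 note: plate controls were negative control peptide for no effect and reference peptide for full effect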
# PrPC TRFRET cf = cell surface PrPC inhibition, TR-FRET confirmation. inhibition, % at 13.8 µM. cell surface PrPC level. AID 743200. 1,500 compounds, 65% hits. shares compounds with PrPC surface inh; in the data active = inhibition above about 25%
# LD9 cytotox = counter-screen for PrPc inhibitors: cytotoxicity in LD9 cells | shares compounds with PrPC surface inh | luminescence viability | inhibition, % at 13.8 µM | 1,500 compounds, 29% hits; in the data active = inhibition above about 9.5%
# The depositor's hits bear a star; i = inactive; . = no result given. The list is not random: actives were taken first. Their share in the collection is about 1.6%.
SMILES,PfHsp40 yeast,PrPC surface inh,PrP UTR inh,3CLpro inhibitor,BH1578 lux ind,PriA SSB inh,PrPC TRFRET cf,LD9 cytotox
COc1ccc(-c2nc(-c3cn(Cc4ccccc4)nn3)no2)cc1OC,.,.,.,.,.,-7,.,.
COc1ccc(NC(=O)CCSc2ccc3ccccc3n2)cc1,2,56*,-16,-4,-1,-8,75*,-2
CCCN(c1ccc(OCC)cc1)S(=O)(=O)c1ccc2c(c1)NC(=O)CO2,1,55*,10,2,0,-4,56*,-2
CCCn1c(N)c(C(=O)CSc2nncs2)c(=O)[nH]c1=O,0,55*,-17,.,0,-9,67*,-5
CC[n+]1c(/C=C/C=C/N(C(C)=O)c2ccccc2)sc2ccccc21,0,2,-6,5,12,2,.,.
Cc1cc2cc(CNC(=O)C(C)Oc3ccccc3)ccc2n1C (stereo unspecified),1,36*,-14,-8,-3,-2,20,-5
CN(C(=O)C1(c2cccs2)CCCC1)c1ccccc1,.,.,.,.,.,-11,.,.
O=S(=O)(Nc1ccc(Cc2ccncc2)cc1)c1ccc(Cl)cc1,0,40*,-16,7,i,-15,38*,-1
COc1ccc(NC(=O)NNC(=O)COc2ccc3cc(Br)ccc3c2)cc1OC,-1,42*,-24,-3,1,-14,69*,-7
O=C(Nc1ccc(F)cc1)Nc1cc(OCC(F)(F)F)cc(OCC(F)(F)F)c1,-1,44*,-4,2,0,-20,44*,27*
Cc1ccc(NC(=O)CSc2ncnc3ccccc23)cc1S(=O)(=O)N1CCCCC1,0,48*,-11,5,0,-14,76*,-6
CNc1ncc(C(=O)c2ccccc2)s1,1,-7,-47,4,0,-3,.,.
O=C(NN=Cc1cccc([N+](=O)[O-])c1)c1cc(-c2cccnc2)nc2ccccc12,0,1,-2,.,i,-10,.,.
O=C(CSc1nnc(-c2cccs2)o1)c1ccc(Cl)cc1,.,.,.,.,.,-14,.,.
Cc1ccc(CNC(=O)CCc2csc(NC(=O)c3ccc(=O)[nH]c3)n2)cc1,.,.,.,.,.,-10,.,.
CN(C(=O)COc1ccccc1C(=O)NCCOc1ccccc1)c1ccccc1,0,80*,-28,-2,4,-15,83*,95*
O=C(COc1ccc2ccccc2c1)Nc1nccs1,-1,1,-19,3,0,-8,.,.
COc1ccc(NC(=O)c2cccc(-c3ccc(O)cc3)c2)cn1,1,33*,-27,1,1,8,14,5
N#CC1=C(N)Oc2c(ccc3cccnc23)C1c1ccccc1 (stereo unspecified),0,8,19,0,i,18,.,.
O=c1[nH]c(=S)c2c(n1Cc1ccccc1)CCCC2,.,.,.,.,.,-14,.,.
COc1ccc(CCNc2cc(C)nc3c(-c4ccccc4OC)cnn23)cc1OC,-1,3,-8,1,-1,-21,.,.
COCCN(CCOC)C(=O)CC(=O)N(CCOC)CCOC,0,28*,2,5,i,-4,7,-1
O=C(c1ccc(Cl)c(Cl)c1)c1cc(-c2ccccn2)c(N2CCOCC2)s1,1,41*,-8,2,i,-53,52*,5
O=C(c1c[nH]c2ccccc12)N1C2C=CCC1CC2 (stereo unspecified),.,.,.,.,.,-1,.,.
c1ccc(Oc2ccc(-c3ccn[nH]3)cc2)cc1,8,-2,-87,0,i,-10,.,.
SMILES,PfHsp40 yeast,PrPC surface inh,PrP UTR inh,3CLpro inhibitor,BH1578 lux ind,PriA SSB inh,PrPC TRFRET cf,LD9 cytotox
Brc1cc(Br)c2ncnc(N3CCCCC3)c2c1,0,75*,-2,-3,-5,-50,111*,-1
O=C(NCCC(O)c1ccc2c(c1)OCO2)C(=O)Nc1cc2c3c(c1)CCN3C(=O)CC2 (stereo unspecified),.,.,.,.,.,-32,.,.
CCN(C(=O)C1CCCCC1)c1nnc(-c2cccnc2)s1,-1,-3,-16,0,0,4,.,.
Cc1ccc(C(=O)Oc2ccc(/C=C(\C#N)C(=O)Nc3ccccc3F)cc2)cc1,.,.,.,.,.,-11,.,.
COc1ccccc1C(=O)NC(=S)/C=C1/N(C)c2ccccc2C1(C)C,0,29*,-11,4,0,2,49*,11*
N#Cc1c(N2CCSCC2)nsc1-c1ccccc1Cl,3,27*,-20,8,-1,-16,23,-7
O=S(=O)(Nc1cccnc1)c1ccc(Br)c2ccccc12,-1,36*,-16,0,i,-5,43*,-5
O=S(=O)(Nc1ccc(Cc2ccncc2)cc1)c1ccc(Br)cc1,0,36*,-37,-4,i,-5,31*,4
Cc1cc(C(=O)Nc2nc3c(s2)CSc2ccccc2-3)on1,.,.,.,.,.,2,.,.
Cc1ccc(S(=O)(=O)Nc2ccc3c(c2)NC(=O)C(C)(C)CO3)cc1Cl,.,.,.,.,.,-1,.,.
CC(=O)c1cnc(N)s1,.,.,.,.,.,-11,.,.
Cc1ccc(S(=O)(=O)N2CCOC23CCN(C(=O)c2ccc(Cl)cc2Cl)CC3)cc1,3,48*,-17,2,0,0,32*,0
CCN(CC)CCN1C(=O)C(=O)C(=C(O)c2cccc(OC)c2)C1c1ccccn1 (stereo unspecified),.,.,.,.,.,-10,.,.
N#CNC(=Nc1ccccc1)SCc1ccc(C(=O)O)cc1,-2,-2,-12,-1,-1,-12,.,.
O=C(Nc1ccc2c(c1)OCO2)c1cc(C2CCCCN2S(=O)(=O)c2cccs2)on1 (stereo unspecified),.,57*,.,.,0,.,48*,2
CSc1ccccc1-c1n[nH]c(=S)o1,.,66*,-22,-4,0,-12,83*,-7
O=C(NCCn1ccc(-c2ccncc2)n1)C1(c2ccccc2)CCOCC1,.,.,.,.,.,-10,.,.
N#Cc1ccccc1OCCCN1CCC(Cc2ccccc2)CC1,-1,26*,-19,6,2,-5,4,10*
C[C@@H]1C[C@@H]([C@H](O)CC2CC(=O)NC(=O)C2)C(=O)[C@@H](C)C1,40*,82*,45,.,0,2,86*,33*
COc1cc2c(c(OC)c1OC)-c1ccc(OC)c(=O)cc1[C@@H](NC(C)=O)CC2,-1,-1,49,8,i,-5,.,.
Cc1cccc2sc(NC(=O)CSc3ccc(F)cc3)nc12,.,.,.,.,.,-25,.,.
Cc1cc2cc(CNC(=S)NCc3ccccc3)ccc2n1C,0,31*,-26,1,2,75*,29*,-7
Cc1cc(NC(=O)CCC(=O)N(c2ccccc2)C(C(=O)NC2CCCC2)c2cccs2)no1 (stereo unspecified),0,63*,-21,2,-1,-6,59*,-2
CC/C(O)=C(\C#N)c1nc2ccccc2[nH]1,.,.,.,.,.,-15,.,.
CCC(=O)N1CCc2cc(Br)cc(S(=O)(=O)N(C)c3ccc(OC)cc3OC)c21,1,30*,-1,2,0,-9,6,-5
